Measured values from PubChem BioAssay AID1159580 (chemical genetic matrix, 2015).
In all, about 5,500 compounds went through this assay and about 2,000 (36%) were called active. About 18% were inconclusive and are not listed. No stated cut-off is given here; in the data, active means normalized growth mostly below about 0.91 (no sharp cut-off); inconclusive means no clear call, values can overlap the other calls; inactive means mostly above about 0.92. Some of the results follow.

Assay: chemical genetic growth profiling, strain panel (AID 1159580);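 further: tested at 20 µM; growth read once vehicle control cultures reached saturation at 30 °C; 1 = growth at the plate median or of vehicle wells; lower values mean less growth of the strain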
Settings: S. cerevisiae deletion strains, growth OD

Measured: normalized growth

COc1ccc(-c2c(OC)c3c(OC)c4c(cc3oc2=O)OC(C)(C)C=C4)cc1
inactive: locus YBR021W, strain FUR4, active compounds read low 1.08 | locus YBR229C, strain ROT2, active compounds read low 1.03 | locus YCL029C, strain bik1, active compounds read low 0.974 | locus YDL035C, strain GPR1, active compounds read low 1.09 | locus YDL074C, strain BRE1, active compounds read low 1.18 | locus YDL101C, strain DUN1, active compounds read low 0.99 | locus YDL185W, strain tfp1, active compounds read low 0.988 | locus YDL192W, strain arf1, active compounds read low 1.08 | locus YDR101C, strain arx1, active compounds read low 1.07 | locus YDR162C, strain NBP2, active compounds read low 1.06 | locus YDR318W, strain mcm21, active compounds read low 1 | locus YDR388W, active compounds read low 0.983 | locus YDR502C, strain sam2, active compounds read low 1.05 | locus YEL061C, strain CIN8, active compounds read low 1.02 | locus YER110C, active compounds read low 0.973 | locus YER155C, strain BEM2, active compounds read low 1.01 | locus YER167W, strain BCK2, active compounds read low 1.01 | locus YGL078C, strain dbp3, active compounds read low 1.02 | locus YGL086W, strain mad1, active compounds read low 1.05 | locus YGL248W, strain PDE1, active compounds read low 1.07 | locus YGR135W, strain pre9, active compounds read low 1.02 | locus YGR252W, strain gcn5, active compounds read low 1.21 | locus YHR030C, strain SLT2, active compounds read low 1 | locus YHR079C, strain IRE1 (second series), active compounds read low 0.991 | locus YHR094C, strain hxt1, active compounds read low 1 | locus YHR129C, strain ARP1, active compounds read low 1.02 | locus YHR200W, strain rpn10, active compounds read low 1.04 | locus YIL066C, strain RNR3, active compounds read low 1.01 | locus YIL073C, strain SPO22, active compounds read low 1.12 | locus YIL125W, strain kgd1, active compounds read low 1.02 | locus YIR030C, strain dcg1, active compounds read low 1.01 | locus YJL095W, strain BCK1, active compounds read low 1.08 | locus YJL134W, strain LCB3, active compounds read low 0.991 | locus YJL168C, strain set2, active compounds read low 1 | locus YJL187C, strain SWE1 (second series), active compounds read low 1 | locus YJR075W, strain HOC1, active compounds read low 1 | locus YKL009W, strain mrt4, active compounds read low 1.03 | locus YKL068W, active compounds read low 1.03 | locus YKL085W, strain MDH1 (second series), active compounds read low 1.04 | locus YKL085W, strain MDH1, active compounds read low 1.04 | locus YKL190W, strain CNB1, active compounds read low 0.988 | locus YKR001C, strain vps1, active compounds read low 1.09 | locus YLR039C, strain RIC1, active compounds read low 1.22 | locus YLR058C, strain SHM2, active compounds read low 1.01 | locus YLR102C, strain apc9, active compounds read low 0.972 | locus YLR268W, strain sec22, active compounds read low 1.04 | locus YLR330W, strain CHS5, active compounds read low 1.03 | locus YLR342W, strain FKS1 (second series), active compounds read low 1.03 | locus YLR371W, strain rom2, active compounds read low 0.992 | locus YML016C, strain PPZ1, active compounds read low 1.01 | locus YML032C, strain rad52, active compounds read low 0.987 | locus YML124C, strain tub3, active compounds read low 1.03 | locus YMR078C, strain ctf18, active compounds read low 0.993 | locus YMR223W, strain ubp8, active compounds read low 1.02 | locus YMR307W, strain GAS1, active compounds read low 1.32 | locus YNL067W, strain RPL9B, active compounds read low 1 | locus YNL153C, strain GIM3, active compounds read low 1.01 | locus YNL233W, strain BNI4, active compounds read low 1.05 | locus YNL250W, strain rad50, active compounds read low 0.999 | locus YNL271C, strain bni1, active compounds read low 1.03 | locus YNL298W, strain CLA4, active compounds read low 1.03 | locus YNL307C, strain MCK1, active compounds read low 0.967 | locus YNR052C, strain pop2, active compounds read low 1.02 | locus YOL012C, strain htz1 1.03 | locus YOL147C, strain pex11, active compounds read low 0.997 | locus YOR061W, strain CKA2, active compounds read low 1.02 | locus YOR069W, strain VPS5, active compounds read low 0.993 | locus YOR136W, strain idh2, active compounds read low 1 | locus YOR144C, strain elg1, active compounds read low 1.03 | locus YOR184W, strain ser1, active compounds read low 1.11 | locus YOR316C, strain cot1, active compounds read low 0.975 | locus YPL055C, strain LGE1, active compounds read low 1.16 | locus YPR119W, strain clb2, active compounds read low 0.978 | locus YPR141C, strain kar3, active compounds read low 1.03 | locus YPR163C, strain tif3, active compounds read low 1 | locus YPR167C, strain met16, active compounds read low 1.01 | strain wtn01, active compounds read low 1.07
active: locus YOL006C, strain TOP1, active compounds read low 1.54 [resistant]
